# Bcl-xL primary – blocks human Bcl-xL binding to Bim BH3 peptide; GST-Bcl-xL / FITC-Bim BH3 peptide fluorescence polarization; Q07817; actives 0.7% (n = 320,000); inhibition, % at 10.9 µM; AID 2129;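 active = inhibition above the mean of all tested compounds plus 3 SD, cutoff set per campaign, cut at about 30% in these data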;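 also: 0% = DMSO wells and 100% = unlabeled Bim-BH3 peptide competitor; inhibitors lower millipolarization by displacing the labeled peptide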
# Mcl1-Noxa inh – disrupts binding of human Mcl-1 to Noxa peptide. inhibition, % at 21.7 µM. actives 1.5% (n = 220,000). TR-FRET Mcl-1/Noxa peptide binding, 2 h. Q07820;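 active = compounds that cut the protein-peptide binding signal by more than 50% relative to plate controls in a single-dose test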;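 also: His-tagged Mcl-1 with rhodamine Noxa BH3 peptide and terbium anti-His antibody; 0% = Mcl-1 plus Noxa peptide wells and 100% = peptide-only wells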
# Target sequence (Q07820 whole entry, looked up): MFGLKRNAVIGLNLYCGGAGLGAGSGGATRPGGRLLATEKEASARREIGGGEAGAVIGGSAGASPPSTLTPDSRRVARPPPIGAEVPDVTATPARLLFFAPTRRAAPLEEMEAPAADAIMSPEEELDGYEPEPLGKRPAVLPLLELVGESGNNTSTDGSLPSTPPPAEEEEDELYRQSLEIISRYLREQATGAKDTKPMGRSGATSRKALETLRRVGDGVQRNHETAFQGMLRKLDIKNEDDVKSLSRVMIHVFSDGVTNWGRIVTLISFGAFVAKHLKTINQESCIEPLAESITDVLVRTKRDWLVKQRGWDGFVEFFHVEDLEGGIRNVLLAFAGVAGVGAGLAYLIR
# Mcl1 Bid PPI – disrupts binding of human Mcl-1 to Bid peptide. actives 0.97% (n = 220,000). inhibition, % at 21.7 µM. TR-FRET Mcl-1/Bid-Dy647 peptide binding, 1536-well;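 active = compounds that cut the binding signal by more than half at the single screening dose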;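 also: His-tagged Mcl-1 with europium anti-His antibody binding Bid BH3 peptide; 0% = Mcl-1 plus peptide wells and 100% = peptide-only wells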
# GLD-1 RNA inh – GLD-1-TGE RNA interaction inhibition (C. elegans) | Q17339 | purified GLD-1 + fluorescein TGE RNA, fluorescence polarization | inhibition, % at 5.96 µM | actives 0.44% (n = 320,000) | AID 2280;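 active = percent inhibition above a per-plate cutoff, the plate mean of test compounds plus 3 SD, cut at about 30% in these data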;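 also: 0% = DMSO wells with GLD-1 and probe and 100% = wells lacking GLD-1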
# Bim-Mcl-1 – disrupts Bim peptide binding to human Mcl-1. Bead-based flow cytometry, Bim peptide-Mcl-1 binding. Q07820. actives 0.1% (n = 190,000). inhibition, % at 10 µM; in the data active = inhibition above about 40%;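 also: 0% = no compound tracer wells and 100% = peptide blocker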
# MCL1 BIM primary – inhibitors of human MCL1 binding to BIM-BH3 peptide. GST-MCL1 / FITC-Bim-BH3 fluorescence polarization. AID 2057. actives 0.68% (n = 320,000). inhibition, % at 10.9 µM;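 active = inhibition above the mean inhibition of all tested compounds plus 3 SD, set per campaign, cut at about 40% in these data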;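 also: 0% = DMSO wells and 100% = unlabeled Bim-BH3 peptide control; higher means more loss of mP so more displacement of Bim peptide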
# BCLXL inh confirm – Bcl-xL (human) inhibition, MCL1 counter-screen confirmation. shares compounds with MCL1 BIM primary. GST-Bcl-xL / FITC-Bim BH3 peptide FP binding. inhibition, % at 10.9 µM. actives 54% (n = 1,700);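 active = inhibition above a cutoff equal to the mean inhibition of all tested compounds plus 3 SD, cut at about 30% in these data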;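 also: 0% = DMSO wells and 100% = unlabeled Bim BH3 control peptide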
# MCL1 BIM confirm – confirmation of human MCL1 and BIM-BH3 interaction inhibitors. GST-MCL1 / FITC-Bim-BH3 fluorescence polarization. actives 61% (n = 1,700). inhibition, % at 10.9 µM. shares compounds with MCL1 BIM primary;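 active = inhibition above the average of all tested compounds plus 3 SD, cut at about 40% in these data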;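 also: 0% = DMSO wells and 100% = unlabeled Bim-BH3 control peptide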
# * = called active by the depositor; nt = not tested or not shown; + = active, no number. Compounds with a hit are over-represented: about 2.3% of the library has one in this group of screens.
SMILES,Bcl-xL primary,Mcl1-Noxa inh,Mcl1 Bid PPI,GLD-1 RNA inh,Bim-Mcl-1,MCL1 BIM primary,BCLXL inh confirm,MCL1 BIM confirm
O=C(NC1C2CC3CC(C2)CC1C3)c1ccc(Br)o1 (centres undefined),10.9,nt,nt,6.2,nt,7.2,nt,nt
O=C(Cc1cccs1)N=Nc1c(O)[nH]c2ccc(Br)cc12,9.8,44.1,-4.3,5.6,nt,4.1,nt,nt
COc1ccc(NC(=O)c2ccco2)cc1NC(=O)c1c(OC)cccc1OC,1.1,nt,nt,-0.4,nt,-5.8,nt,nt
CN1CC=C2C(C#N)=C(N)C(C#N)(C#N)C(CCc3ccccc3)C2C1 (centres undefined),89.4*,1.1,-42.0,48.6*,0.0,82.0*,43.1*,65.4*
O=C(c1cccc(N2C(=O)c3ccccc3C2=O)c1)N1CCCCCC1,-0.6,8.5,-8.9,0.4,-1.0,0.5,nt,nt
CCOCCCNC(=S)N(CCO)Cc1cc2cc3c(cc2[nH]c1=O)OCCO3,13.1,nt,nt,6.5,nt,17.4,nt,nt
O=S(=O)([N-]c1nc2ccccc2nc1-[n+]1ccc(-c2ccncc2)cc1)c1ccccc1,188.0*,21.0,-19.4,153.0*,2.0,+,150.5*,183.5*
COc1ccc(NC(=O)CN(C)C(=O)c2cc3c(s2)CCC3)cc1,3.0,nt,nt,5.5,nt,74.4*,-1.3,70.9*
CCOc1cccc(NC(=O)C2CC(=O)N(C)C(=Nc3cccc(F)c3)S2)c1 (centres undefined),0.4,21.6,-1.4,8.4,-5.0,42.4*,-0.7,0.5
O=Cc1c(Cl)nc2ccccn2c1=O,56.1*,-20.9,27.9,18.9,nt,59.0*,10.4,10.7
CC1CCCN(S(=O)(=O)c2cc3c4c(c2)C(C)C(=O)N4CCC3)C1 (centres undefined),2.1,nt,nt,5.0,nt,-2.9,nt,nt
O=C(N/N=C/c1ccncc1)c1cc([N+](=O)[O-])cc([N+](=O)[O-])c1O,8.9,84.4*,9.1,-0.8,-2.0,43.1*,12.3,48.9*
OCCCc1nc2n(n1)C(c1ccccc1)C=C(c1ccccc1)N2 (centres undefined),24.3,7.1,-25.8,19.0,-1.0,28.4,nt,nt
Nc1cc(OCC(F)(F)F)cc([N+](=O)[O-])c1,5.5,-0.2,-36.3,-2.6,-2.0,-0.7,nt,nt
O=C1/C(=C/c2cccc(Cl)c2)CSc2sccc21,5.6,7.4,-6.3,2.6,nt,56.2*,8.9,4.8
O=C(Nc1ccc(Cl)cc1)/C(=C/c1cccc(O)c1)c1nc2ccccc2s1,-1.7,4.0,-0.8,9.7,-4.0,-3.5,nt,nt
COc1ccccc1N1CCN(CC(=O)Nc2c(C)n(C)n(-c3ccccc3)c2=O)CC1,7.7,15.1,47.5,1.6,0.0,2.4,nt,nt
O=C(N=Nc1c(O)[nH]c2ccccc12)c1cc(-c2cccs2)[nH]n1,15.3,46.2,-47.0,-5.3,nt,43.2*,11.7,31.4
Cc1oncc1C(=O)NC1CCCCC1,-0.1,7.9,-14.1,-2.2,3.0,-1.6,nt,nt
O=C1CCCc2c1sc1nc3n(c(=O)c21)CCCCC3,4.2,13.0,-10.1,-4.3,2.0,3.6,nt,nt
CCCn1c(/C=C/c2cc[n+](C)cc2)nc2ccccc21,67.1*,nt,nt,30.4,nt,71.5*,52.5*,56.1*
CC(=O)OCCCNc1cc(SCc2ccco2)c2nonc2c1[N+](=O)[O-],22.1,41.3,-33.5,-0.6,0.0,44.5*,28.7,45.8*
CC(C)C[C@H]1CNC(=O)C(=O)N1C[C@H](C)NC(=O)Cc1ccccc1,4.7,nt,nt,0.6,nt,1.3,nt,nt
O=C(C[n+]1ccc(/C=N/O)cc1)N(Cc1ccccc1)Cc1ccccc1,-5.4,13.4,-11.2,-0.5,-1.0,-4.8,nt,nt
CCOc1ccc(NC(=O)C(c2ccccn2)N(C(=O)CCl)c2ccc(OCC)cc2)cc1 (centres undefined),16.5,3.6,-20.2,8.5,-4.0,5.9,nt,nt
COc1cc(C(=O)OCC(=O)NC(=O)NC2CCCCC2)cc(Cl)c1OC,-1.9,nt,nt,2.3,nt,-1.1,nt,nt
CC1(O)C(=O)C=C2C=C(c3ccsc3)OC=C2C1=O (centres undefined),25.0,nt,nt,10.8,nt,51.8*,33.4*,73.3*
